For ten compounds, residual activity results are on record in ChEMBL document CHEMBL2218924, “A broad activity screen in support of a chemogenomic map for kinase signalling research and drug discovery” (Biochem J, 2013).

The target of assay [1] is Ribosomal protein S6 kinase alpha-5 (Homo sapiens) (UniProt O75582). The conditions noted are these: at 10 µM.
The target of assay [2] is Ribosomal protein S6 kinase alpha-4 (Homo sapiens) (UniProt O75676). To be noted: at 1 µM.
Assay [3] has the same target. The conditions noted are these: at 10 µM.
Assay [4] addresses T1, Tyrosine-protein kinase Mer (Homo sapiens) (UniProt Q12866).
T1 sequence (whole entry): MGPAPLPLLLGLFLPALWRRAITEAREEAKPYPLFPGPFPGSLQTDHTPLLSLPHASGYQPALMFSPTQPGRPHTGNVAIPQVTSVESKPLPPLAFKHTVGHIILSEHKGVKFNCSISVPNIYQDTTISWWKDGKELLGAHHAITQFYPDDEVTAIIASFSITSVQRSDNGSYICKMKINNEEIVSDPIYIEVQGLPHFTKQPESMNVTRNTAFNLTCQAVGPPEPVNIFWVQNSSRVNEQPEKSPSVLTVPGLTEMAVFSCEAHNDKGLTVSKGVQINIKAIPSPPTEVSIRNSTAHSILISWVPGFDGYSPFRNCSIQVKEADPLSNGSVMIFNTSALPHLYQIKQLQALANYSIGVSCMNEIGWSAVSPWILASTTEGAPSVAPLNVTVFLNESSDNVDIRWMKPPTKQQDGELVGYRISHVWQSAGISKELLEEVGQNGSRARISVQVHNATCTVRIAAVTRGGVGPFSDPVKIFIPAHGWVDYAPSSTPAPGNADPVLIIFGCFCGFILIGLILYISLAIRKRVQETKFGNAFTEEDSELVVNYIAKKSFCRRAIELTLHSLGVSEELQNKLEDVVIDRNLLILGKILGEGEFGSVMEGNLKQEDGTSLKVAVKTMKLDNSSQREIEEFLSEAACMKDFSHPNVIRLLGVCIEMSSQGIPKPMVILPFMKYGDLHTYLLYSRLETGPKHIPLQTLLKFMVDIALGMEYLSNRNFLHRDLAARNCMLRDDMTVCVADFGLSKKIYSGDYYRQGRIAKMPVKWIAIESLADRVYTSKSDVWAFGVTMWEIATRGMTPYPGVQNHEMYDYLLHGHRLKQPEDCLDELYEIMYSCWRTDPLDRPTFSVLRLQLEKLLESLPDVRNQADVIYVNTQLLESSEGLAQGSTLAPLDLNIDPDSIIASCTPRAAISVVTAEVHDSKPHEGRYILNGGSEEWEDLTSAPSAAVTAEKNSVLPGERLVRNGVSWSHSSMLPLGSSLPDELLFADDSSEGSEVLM
To be noted: at 10 µM.

For assay [5], the target named is Ribosomal protein S6 kinase alpha-5 (Homo sapiens) (UniProt O75582). To be noted: at 1 µM.
Assay [6] has as its target T2, Serine/threonine-protein kinase 4 (Homo sapiens) (UniProt Q13043).
T2 sequence (whole entry): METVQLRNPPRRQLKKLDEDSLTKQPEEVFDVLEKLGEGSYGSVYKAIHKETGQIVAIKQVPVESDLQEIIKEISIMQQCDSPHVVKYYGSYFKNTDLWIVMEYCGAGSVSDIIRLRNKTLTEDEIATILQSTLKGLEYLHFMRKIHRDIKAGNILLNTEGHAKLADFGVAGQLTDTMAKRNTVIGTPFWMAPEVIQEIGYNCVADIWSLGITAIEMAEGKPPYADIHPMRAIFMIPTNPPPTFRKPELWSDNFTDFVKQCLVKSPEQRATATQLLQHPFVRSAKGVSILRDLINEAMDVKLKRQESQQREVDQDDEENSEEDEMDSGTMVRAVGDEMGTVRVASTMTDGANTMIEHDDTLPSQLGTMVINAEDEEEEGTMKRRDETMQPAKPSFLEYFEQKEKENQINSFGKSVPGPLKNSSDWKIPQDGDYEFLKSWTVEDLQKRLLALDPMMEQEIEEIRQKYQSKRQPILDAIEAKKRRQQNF
The conditions noted are these: at 1 µM.

In assay [7] the target is T2, Serine/threonine-protein kinase 4 (Homo sapiens). To be noted: at 10 µM.
Assay [8] concerns the target Serine/threonine-protein kinase 24 (Homo sapiens) (UniProt Q9Y6E0). The conditions noted are these: at 1 µM.
Assay [9] has the same target. To be noted: at 10 µM.
Assay [10] concerns the target T1, Tyrosine-protein kinase Mer (Homo sapiens). The conditions noted are these: at 1 µM.
Assay [11] addresses Hepatocyte growth factor receptor (Homo sapiens) (UniProt P08581). The conditions noted are these: at 1 µM.
For assay [12] the target is unchanged. The conditions noted are these: at 10 µM.
In assay [13] the target is MAP kinase-interacting serine/threonine-protein kinase 2 (Homo sapiens) (UniProt Q9HBH9). To be noted: at 10 µM.
The target of assay [14] is SRSF protein kinase 3 (Homo sapiens) (UniProt Q9UPE1). The conditions noted are these: at 1 µM.
The target is the same in assay [15]. To be noted: at 10 µM.
In assay [16] the target is T3, Serine/threonine-protein kinase 3 (Homo sapiens) (UniProt Q13188).
T3 sequence (whole entry): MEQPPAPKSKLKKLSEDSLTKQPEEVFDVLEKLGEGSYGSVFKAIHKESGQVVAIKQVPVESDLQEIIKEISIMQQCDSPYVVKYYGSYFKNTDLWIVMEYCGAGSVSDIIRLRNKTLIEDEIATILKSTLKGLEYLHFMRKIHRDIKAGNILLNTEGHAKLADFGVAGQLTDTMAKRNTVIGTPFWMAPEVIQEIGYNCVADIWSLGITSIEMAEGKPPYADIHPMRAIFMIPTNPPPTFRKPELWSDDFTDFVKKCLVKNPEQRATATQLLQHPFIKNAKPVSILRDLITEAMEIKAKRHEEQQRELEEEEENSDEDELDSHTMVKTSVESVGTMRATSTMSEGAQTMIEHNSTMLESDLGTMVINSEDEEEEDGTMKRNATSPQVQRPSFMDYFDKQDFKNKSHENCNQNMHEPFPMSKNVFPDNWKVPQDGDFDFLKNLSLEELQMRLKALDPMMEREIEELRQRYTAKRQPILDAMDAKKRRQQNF
The conditions noted are these: at 1 µM.

In assay [17] the target is T3, Serine/threonine-protein kinase 3 (Homo sapiens). To be noted: at 10 µM.
The target of assay [18] is MAP kinase-interacting serine/threonine-protein kinase 2 (Homo sapiens) (UniProt Q9HBH9). The conditions noted are these: at 1 µM.
The target in assay [19] is Serine/threonine-protein kinase MRCK beta (Homo sapiens) (UniProt Q9Y5S2). The conditions noted are these: at 1 µM.
Assay [20] has the same target. To be noted: at 10 µM.

Chain of Hepatocyte growth factor receptor (Homo sapiens) (P08581 whole entry): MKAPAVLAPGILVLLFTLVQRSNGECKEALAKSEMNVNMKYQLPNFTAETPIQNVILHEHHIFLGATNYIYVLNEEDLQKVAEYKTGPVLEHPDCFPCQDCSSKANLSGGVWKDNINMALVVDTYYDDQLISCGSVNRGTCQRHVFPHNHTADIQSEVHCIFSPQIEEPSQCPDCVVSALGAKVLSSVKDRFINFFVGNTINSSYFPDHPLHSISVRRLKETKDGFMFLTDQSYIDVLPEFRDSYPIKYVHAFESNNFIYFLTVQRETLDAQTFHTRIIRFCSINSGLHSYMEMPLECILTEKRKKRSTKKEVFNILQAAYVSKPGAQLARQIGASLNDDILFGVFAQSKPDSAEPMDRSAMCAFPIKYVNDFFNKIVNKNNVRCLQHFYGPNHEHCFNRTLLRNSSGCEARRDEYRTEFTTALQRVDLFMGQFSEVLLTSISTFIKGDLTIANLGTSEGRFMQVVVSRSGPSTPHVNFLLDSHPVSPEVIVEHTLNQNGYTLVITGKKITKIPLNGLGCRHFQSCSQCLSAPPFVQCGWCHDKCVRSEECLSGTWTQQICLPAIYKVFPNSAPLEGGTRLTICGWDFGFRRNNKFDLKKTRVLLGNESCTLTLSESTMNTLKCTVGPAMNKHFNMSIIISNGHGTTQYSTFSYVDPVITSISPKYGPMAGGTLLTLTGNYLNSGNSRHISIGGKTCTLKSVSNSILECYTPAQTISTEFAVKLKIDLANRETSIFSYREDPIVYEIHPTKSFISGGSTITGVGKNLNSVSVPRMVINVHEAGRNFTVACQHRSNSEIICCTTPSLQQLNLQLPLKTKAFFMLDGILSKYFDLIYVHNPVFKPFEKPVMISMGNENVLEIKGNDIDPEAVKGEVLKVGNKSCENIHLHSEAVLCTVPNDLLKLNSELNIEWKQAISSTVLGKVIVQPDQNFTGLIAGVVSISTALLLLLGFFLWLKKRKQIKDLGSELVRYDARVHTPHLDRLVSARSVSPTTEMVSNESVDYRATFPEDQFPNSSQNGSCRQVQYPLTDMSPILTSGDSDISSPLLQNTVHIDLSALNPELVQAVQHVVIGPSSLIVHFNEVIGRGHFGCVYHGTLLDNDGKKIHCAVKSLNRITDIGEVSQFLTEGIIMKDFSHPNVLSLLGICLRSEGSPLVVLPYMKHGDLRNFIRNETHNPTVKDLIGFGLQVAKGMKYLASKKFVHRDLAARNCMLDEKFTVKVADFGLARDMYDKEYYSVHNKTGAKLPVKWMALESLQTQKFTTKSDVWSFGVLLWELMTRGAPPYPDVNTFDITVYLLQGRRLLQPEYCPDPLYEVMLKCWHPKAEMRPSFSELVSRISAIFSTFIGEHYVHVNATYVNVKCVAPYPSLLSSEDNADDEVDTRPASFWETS
Chain of Ribosomal protein S6 kinase alpha-4 (Homo sapiens) (O75676 whole entry, looked up): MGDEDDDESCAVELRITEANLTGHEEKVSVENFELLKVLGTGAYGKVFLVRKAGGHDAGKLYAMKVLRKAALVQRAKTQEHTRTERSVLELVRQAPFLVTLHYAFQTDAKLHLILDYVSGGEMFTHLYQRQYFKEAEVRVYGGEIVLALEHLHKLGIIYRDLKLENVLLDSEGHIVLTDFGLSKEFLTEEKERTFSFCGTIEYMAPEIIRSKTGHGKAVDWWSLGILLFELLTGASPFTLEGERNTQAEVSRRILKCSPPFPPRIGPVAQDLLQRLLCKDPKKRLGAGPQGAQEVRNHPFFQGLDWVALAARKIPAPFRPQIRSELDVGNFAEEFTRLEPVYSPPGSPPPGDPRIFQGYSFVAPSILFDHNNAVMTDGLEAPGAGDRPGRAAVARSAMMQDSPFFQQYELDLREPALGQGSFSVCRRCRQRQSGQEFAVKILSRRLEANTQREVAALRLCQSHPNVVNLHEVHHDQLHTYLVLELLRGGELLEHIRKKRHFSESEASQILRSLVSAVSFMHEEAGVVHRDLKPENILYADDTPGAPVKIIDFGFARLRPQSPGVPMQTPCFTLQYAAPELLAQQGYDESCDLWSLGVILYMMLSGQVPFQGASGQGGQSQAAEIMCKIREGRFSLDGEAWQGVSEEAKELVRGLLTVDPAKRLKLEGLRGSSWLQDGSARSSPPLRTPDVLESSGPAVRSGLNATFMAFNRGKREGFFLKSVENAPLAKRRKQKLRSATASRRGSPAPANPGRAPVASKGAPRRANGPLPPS
Chain of Ribosomal protein S6 kinase alpha-5 (Homo sapiens) (O75582 whole entry, looked up): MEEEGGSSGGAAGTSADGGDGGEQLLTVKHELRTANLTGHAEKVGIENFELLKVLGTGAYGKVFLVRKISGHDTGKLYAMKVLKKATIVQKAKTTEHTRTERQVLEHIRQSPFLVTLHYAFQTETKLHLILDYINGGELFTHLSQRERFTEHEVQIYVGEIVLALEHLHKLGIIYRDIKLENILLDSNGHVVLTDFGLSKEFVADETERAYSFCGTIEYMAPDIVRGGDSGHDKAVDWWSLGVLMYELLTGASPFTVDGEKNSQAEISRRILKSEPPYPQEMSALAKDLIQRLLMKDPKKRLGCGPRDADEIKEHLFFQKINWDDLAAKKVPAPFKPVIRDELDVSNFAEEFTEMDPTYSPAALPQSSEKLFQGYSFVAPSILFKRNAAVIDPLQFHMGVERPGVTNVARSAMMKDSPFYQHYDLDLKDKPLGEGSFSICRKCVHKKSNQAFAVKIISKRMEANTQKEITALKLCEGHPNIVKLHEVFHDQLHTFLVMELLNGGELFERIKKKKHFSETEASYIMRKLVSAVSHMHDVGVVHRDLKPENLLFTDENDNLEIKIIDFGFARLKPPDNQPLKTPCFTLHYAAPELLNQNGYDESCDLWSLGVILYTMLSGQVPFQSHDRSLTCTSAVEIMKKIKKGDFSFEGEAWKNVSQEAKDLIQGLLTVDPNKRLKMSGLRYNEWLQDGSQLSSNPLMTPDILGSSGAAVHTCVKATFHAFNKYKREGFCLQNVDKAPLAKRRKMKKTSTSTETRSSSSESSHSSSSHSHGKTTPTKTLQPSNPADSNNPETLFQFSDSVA
Chain of MAP kinase-interacting serine/threonine-protein kinase 2 (Homo sapiens) (Q9HBH9 whole entry, looked up): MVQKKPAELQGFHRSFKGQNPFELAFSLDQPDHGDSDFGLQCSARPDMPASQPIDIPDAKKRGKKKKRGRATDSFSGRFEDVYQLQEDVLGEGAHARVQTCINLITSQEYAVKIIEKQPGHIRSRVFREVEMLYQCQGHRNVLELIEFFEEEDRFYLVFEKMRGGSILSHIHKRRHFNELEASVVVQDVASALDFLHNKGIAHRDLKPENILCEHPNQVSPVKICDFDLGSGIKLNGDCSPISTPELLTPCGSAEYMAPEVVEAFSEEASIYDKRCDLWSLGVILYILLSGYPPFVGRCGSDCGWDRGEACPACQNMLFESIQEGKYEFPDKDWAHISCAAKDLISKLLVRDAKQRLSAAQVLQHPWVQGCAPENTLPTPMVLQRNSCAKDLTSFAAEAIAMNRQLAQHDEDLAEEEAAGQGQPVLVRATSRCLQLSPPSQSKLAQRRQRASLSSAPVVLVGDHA
Chain of SRSF protein kinase 3 (Homo sapiens) (Q9UPE1 whole entry): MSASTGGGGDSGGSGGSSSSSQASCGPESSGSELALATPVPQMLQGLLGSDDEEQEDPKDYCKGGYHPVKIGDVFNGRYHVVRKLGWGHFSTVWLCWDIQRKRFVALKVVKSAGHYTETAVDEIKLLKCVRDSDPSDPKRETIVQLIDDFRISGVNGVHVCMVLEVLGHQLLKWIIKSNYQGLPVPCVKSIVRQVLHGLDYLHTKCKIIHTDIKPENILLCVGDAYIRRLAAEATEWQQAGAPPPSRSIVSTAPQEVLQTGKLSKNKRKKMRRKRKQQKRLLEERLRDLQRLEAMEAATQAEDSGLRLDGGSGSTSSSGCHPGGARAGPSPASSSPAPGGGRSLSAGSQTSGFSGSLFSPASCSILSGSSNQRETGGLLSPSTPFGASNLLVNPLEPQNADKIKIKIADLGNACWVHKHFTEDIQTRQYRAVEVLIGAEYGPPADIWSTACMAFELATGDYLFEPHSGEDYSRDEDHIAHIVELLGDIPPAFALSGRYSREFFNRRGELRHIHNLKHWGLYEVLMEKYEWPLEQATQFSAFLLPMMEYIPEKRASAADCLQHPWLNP
Chain of Serine/threonine-protein kinase 24 (Homo sapiens) (Q9Y6E0 whole entry, looked up): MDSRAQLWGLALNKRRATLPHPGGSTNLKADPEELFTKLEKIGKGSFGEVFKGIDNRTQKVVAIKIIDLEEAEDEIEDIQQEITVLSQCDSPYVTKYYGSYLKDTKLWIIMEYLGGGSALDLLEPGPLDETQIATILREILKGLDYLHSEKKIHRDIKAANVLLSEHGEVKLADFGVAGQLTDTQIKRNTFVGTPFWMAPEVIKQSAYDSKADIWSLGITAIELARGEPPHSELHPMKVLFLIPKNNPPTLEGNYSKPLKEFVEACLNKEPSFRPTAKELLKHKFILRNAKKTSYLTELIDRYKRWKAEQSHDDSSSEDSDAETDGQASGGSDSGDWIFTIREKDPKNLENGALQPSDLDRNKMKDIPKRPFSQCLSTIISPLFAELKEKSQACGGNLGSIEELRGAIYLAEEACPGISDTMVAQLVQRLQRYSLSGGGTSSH

Take `O=S(=O)(c1cccc2cnccc12)N1CCCNCC1`: the residual activity in assay [1] came to 41%; in assay [2] it was 58%; in [3] it was 21%; in assay [4] it was 77%.
With `O=C1Nc2ccccc2/C1=C\c1c(Cl)[nH]c2ccccc12`, the residual activity in [5] was 100%; in assay [1] it was 71%; in [3], 59%; in assay [6], 51%; in assay [7] it was 63%; in assay [8] it was 83%. Besides, the residual activity in assay [9] came to 67%; in assay [10], 77%; in assay [4] it was 21%; in assay [11] it was 121%; in [12] it was 40%; in assay [13], 70%.
For the compound `CN(C)S(=O)(=O)c1ccc2c(c1)/C(=C/c1cc3c([nH]1)CCCC3)C(=O)N2`, the residual activity in [5] stood at 115%; in [1], 125%; in [3], 94%; in [14], 98%; in [15], 77%; in [6] it was 23%. Further, the residual activity amounted to 2% in assay [7]; 28% in assay [16]; 22% in assay [17]; 60% in assay [8]; 30% in assay [9]; 12% in [10]. The residual activity amounted to 13% in assay [4], 130% in assay [12], 96% in assay [18] and 89% in [13].
Turning to `CCN(CC)CCNC(=O)c1c(C)[nH]c(/C=C2\C(=O)Nc3ccc(Cl)cc32)c1C`, the residual activity in assay [5] worked out at 80%; in assay [1], 31%; in [2], 42%; in assay [3] it was 15%; in [14], 98%; in [15] it was 61%. In addition, the residual activity is 12% in [6]; 5% in [7]; 34% in [16]; 2% in assay [17]; 8% in assay [8]; 1% in assay [9]. Further, the residual activity stood at 7% in assay [10]; 0% in [4]; 45% in assay [11]; 7% in assay [12]; 99% in [18]; 45% in [13].
For `COc1ccc(-c2cnc3c(-c4ccsc4)cnn3c2)cc1`, the residual activity came to 94% in assay [1]; 95% in assay [2]; 95% in [3]; 67% in assay [8]; 81% in assay [9]; 95% in assay [18]. Also, in [13], the residual activity worked out at 87%.
As to `Nc1nccc(-c2c(-c3ccc(F)cc3)ncn2C2CCNCC2)n1`, the residual activity is 82% in [8]; 82% in [9]; 67% in [10]; 24% in assay [4]; 114% in [11]; 82% in assay [12]. In [13], the residual activity was found to be 82%.
On to `NC(=O)c1cccc(-c2cc(Nc3ccc(OC(F)(F)F)cc3)ncn2)c1`, for which the residual activity in assay [8] was determined as 74%; in assay [9], 93%; in assay [18], 91%; in assay [13], 54%.
Consider `N#C/C(=C1/Nc2ccccc2S1)c1ccnc(NCCc2cccnc2)n1`, for which the residual activity in assay [5] turned out to be 112%; in assay [1] it was 68%; in assay [6] it was 81%; in [7] it was 84%; in assay [16], 97%; in assay [17], 56%. For the same compound, the residual activity in [8] amounted to 89%; in [9], 61%; in [10], 82%; in assay [4] it was 69%; in assay [11], 138%; in [12] it was 74%. The residual activity stood at 36% in [18] and 8% in assay [13].
In the case of `O=c1c(-c2ccc(F)cc2)c(-c2ccncc2)[nH]n1-c1ccc(Cl)cc1`, the residual activity in assay [9] turned out to be 79%; in assay [11], 67%; in [12] it was 28%.
Turning to `Nc1ncnc2c1cnn2-c1ccccc1`, the residual activity in [19] stood at 95%; in assay [20], 83%; in [3], 86%; in assay [15], 23%; in [6], 97%; in assay [17], 93%. In addition, the residual activity in assay [8] came to 68%; in assay [9], 84%; in assay [10], 101%; in assay [4], 92%; in assay [11], 98%; in assay [12], 85%. Moreover, the residual activity in [18] amounted to 56%; in assay [13] it was 22%.
